Reference: PubChem BioAssay (NCATS)
Records with an inconclusive call do not appear. A number with no mark means an inactive call. Active and inactive are the calls of the source. Calls follow the shape of the dose curve; as a rule, active = well fitted inhibition curve with a large enough effect; inconclusive = small, poorly fitted or top-dose-only effect; inactive = flat fitted curve, though single readings scatter.

Assay: qHTS profiling for inhibitors of Plasmodium falciparum proliferation (AID 504749); also: nearly all actives have a fitted effect of over 60% in size;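 as to activity, negative = inhibition: 0% = DMSO vehicle and full inhibition = artemisinin control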
Settings: P. falciparum in erythrocytes, SYBR Green DNA, 72 h; at 28.7 µM (top of the series); parasite line A
Source text: NIH National Institute of Allergy and Infectious Diseases [NIAID] NIH Chemical Genomics Center [NCGC] MLPCN Grant: None Assay Provider: Xinzhuan Su, NIAID NCGC Assay Overview: Plasmodium falciparum is a virulent malarial parasite that kills 1-2 million people worldwide each year. Transmitted by mosquitoes, the sporozoite form of the parasite enters the blood stream to infect hepatocytes, where they become merozoites that infect red blood cells (erythrocytes). Within erythrocytes, merozoites begin a […] cycle of growth and division, after which the parasite is released to infect new red blood cells. Gametocytes, which form within erythrocytes as well, circulate in the bloodstream and are ingested by the mosquito, thereby completing the life cycle. To profile malarial isolates for differential chemical responses and to identify inhibitors of malarial growth, an assay that measures P. falciparum growth and replication within erythrocytes was employed. This assay uses a DNA binding fluorescent dye (SYBR Green) to detect parasite DNA following cell lysis. Because mature erythrocytes lack DNA, only Plasmodium-derived DNA is detected.
NCGC Assay Protocol Summary: The SYBR Green viability assay was adapted from a method described previously (Plouffe et al., 2008). For screening 3 ul culture medium was dispensed into 1536 well black clear bottom plates (Aurora Biotechnologies) using a Multidrop Combi (Thermo Fisher Scientific Inc.), 23 nL compounds in DMSO were added by a pin tool (Kalypsys), and 5 ul of erythrocytes infected with P. falciparum (0.3% parasitemia, 2.5% hematocrit final concentration) were added. The plates were incubated at 37 C in a humidified incubator in 5% CO2 for 72 h, and 2 ul lysis buffer (20 mM Tris HCl, 10 mM EDTA, 0.16% saponin, 1.6% triton X, 10X SYBR Green I supplied as 10,000X […] by Invitrogen) was added to each well. The plates were mixed for 25 sec with gentle shaking and incubated overnight at room temperature in the dark. The following morning, fluorescence intensity at 485(14) nm excitation and 535(25) nm emission wavelengths was measured on an EnVision (Perkin Elmer) plate reader. Plate reads were normalized relative to the control inhibitor (0.29 uM artemisinin) and vehicle (DMSO) wells present on each plate and then corrected by an algorithm using vehicle-only control plates at the beginning and end of the compound plate stack.
Potency is read from the fitted curve at half-maximal effect.

| SMILES | activity, negative = inhibition [%] |
| --- | --- |
| C[C@@H]1O[C@@H](O[C@H]2C[C@@H](O)[C@@]3(CO)[C@H]4[C@H](O)C[C@]5(C)[C@@H](C6=CC(=O)OC6)CC[C@]5(O)[C@H]4CC[C@@]3(O)C2)[C@@H](O)[C@H](O)[C@H]1O | -4.19 |
| C[N+]1([O-])[C@H]2CC[C@H]1CC(OC(=O)[C@@H](CO)c1ccccc1)C2 (some centres not stated) | 6.57 |
| C[N+]1(C)C2CC[C@H]1CC(OC(=O)[C@@H](CO)c1ccccc1)C2 (some centres not stated) | 0.517 |
| C[C@@H](Cc1ccc(O)cc1)NC[C@@H](O)c1cc(O)cc(O)c1 | 13.4 |
| O=C1C[C@@H]2OCC=C3CN4CC[C@]56c7ccccc7N1[C@@H]5[C@@H]2[C@H]3C[C@H]46 (tested in a mixture with another compound) | -29.7 |

Same assay, conditions: P. falciparum in erythrocytes, SYBR Green DNA, 72 h; at 28.7 µM (top of the series); parasite line B

| SMILES | activity, negative = inhibition [%] |
| --- | --- |
| C[C@@H]1O[C@@H](O[C@H]2C[C@@H](O)[C@@]3(CO)[C@H]4[C@H](O)C[C@]5(C)[C@@H](C6=CC(=O)OC6)CC[C@]5(O)[C@H]4CC[C@@]3(O)C2)[C@@H](O)[C@H](O)[C@H]1O | 10.7 |
| C[N+]1([O-])[C@H]2CC[C@H]1CC(OC(=O)[C@@H](CO)c1ccccc1)C2 (some centres not stated) | -2.12 |
| C[N+]1(C)C2CC[C@H]1CC(OC(=O)[C@@H](CO)c1ccccc1)C2 (some centres not stated) | -9.85 |
| C[C@@H](Cc1ccc(O)cc1)NC[C@@H](O)c1cc(O)cc(O)c1 | 5.16 |
| O=C1C[C@@H]2OCC=C3CN4CC[C@]56c7ccccc7N1[C@@H]5[C@@H]2[C@H]3C[C@H]46 (tested in a mixture with another compound) | -15.1 |

Same assay, conditions: P. falciparum in erythrocytes, SYBR Green DNA, 72 h; parasite line A

| SMILES | Potency |
| --- | --- |
| C=C[C@@H]1CN2CC[C@H]1C[C@H]2[C@H](O)c1ccnc2ccccc12 | 0.0891 µM (active) |

Same assay, conditions: P. falciparum in erythrocytes, SYBR Green DNA, 72 h; parasite line B

| SMILES | Potency |
| --- | --- |
| C=C[C@@H]1CN2CC[C@H]1C[C@H]2[C@H](O)c1ccnc2ccccc12 | 0.1 µM (active) |
